The record followed here is paper PMC7862700, “An all-to-all approach to the identification of sequence-specific readers for epigenetic DNA modifications on cytosine”.

What all share (test): DAPPL (digital affinity profiling via proximity ligation, sequencing); 10 mM Tris-HCl pH 7.5, 50 mM NaCl, 1 mM DTT, 4% glycerol, room temperature, 30 min; GST-TFs on glutathione beads, 16-mer random dsDNA library, 0.1% formaldehyde crosslink after washing; high values mean tight binding
What all share (conditions): protein: recombinant; tags: N-terminal GST; dsDNA, one strand shown

In one test the target is T1, FLI1 (Homo sapiens, UniProt Q01543 1-452).
T1 sequence: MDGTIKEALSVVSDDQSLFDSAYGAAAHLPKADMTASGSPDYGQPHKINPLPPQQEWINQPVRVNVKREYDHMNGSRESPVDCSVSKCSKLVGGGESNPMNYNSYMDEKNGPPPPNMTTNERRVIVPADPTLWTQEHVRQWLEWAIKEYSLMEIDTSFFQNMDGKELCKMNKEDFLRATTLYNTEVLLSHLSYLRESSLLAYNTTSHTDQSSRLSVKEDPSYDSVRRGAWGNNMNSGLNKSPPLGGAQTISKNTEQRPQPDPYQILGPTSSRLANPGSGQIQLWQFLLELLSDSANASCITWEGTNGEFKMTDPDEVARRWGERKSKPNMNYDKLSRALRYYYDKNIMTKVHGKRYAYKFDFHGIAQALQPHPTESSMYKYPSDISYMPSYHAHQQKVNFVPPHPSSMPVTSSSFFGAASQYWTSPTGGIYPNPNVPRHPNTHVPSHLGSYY
An outline of the steps: (§1)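 Beads coated with glutathione captured GST-fused human transcription factors that had been expressed in yeast, and the factors were then given DNA barcodes and pooled with a tag-only sample. The pools were incubated with 200 nmole of a random double-stranded 16-mer DNA library in Tris/NaCl/DTT/glycerol buffer for 30 min at room temperature, washed, crosslinked with 0.1% formaldehyde and proximity-ligated with BsaI/T4 ligase at 37 °C for 1 h. PCR amplification and Illumina NextSeq500 sequencing came last. Binding signal is each hexamer's read frequency for a factor divided by its frequency for the tag-only sample.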

The next test has as its target T2, ELK1 (Homo sapiens, UniProt P19419 1-428).
T2 sequence: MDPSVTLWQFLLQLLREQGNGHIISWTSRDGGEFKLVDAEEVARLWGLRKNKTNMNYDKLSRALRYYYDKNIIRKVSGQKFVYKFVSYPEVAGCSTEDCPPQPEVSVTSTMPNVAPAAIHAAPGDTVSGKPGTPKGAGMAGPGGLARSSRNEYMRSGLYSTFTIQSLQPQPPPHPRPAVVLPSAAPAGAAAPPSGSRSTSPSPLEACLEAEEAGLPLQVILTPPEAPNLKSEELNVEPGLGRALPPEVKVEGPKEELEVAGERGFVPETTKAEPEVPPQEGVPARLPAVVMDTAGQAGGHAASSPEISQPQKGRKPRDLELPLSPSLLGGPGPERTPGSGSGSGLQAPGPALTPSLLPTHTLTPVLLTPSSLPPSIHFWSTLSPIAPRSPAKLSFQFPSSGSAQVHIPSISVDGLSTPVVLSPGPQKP
A digest of the protocol: as §1

The next test addresses T3, GABPA (Homo sapiens, UniProt Q06546 1-454).
T3 sequence: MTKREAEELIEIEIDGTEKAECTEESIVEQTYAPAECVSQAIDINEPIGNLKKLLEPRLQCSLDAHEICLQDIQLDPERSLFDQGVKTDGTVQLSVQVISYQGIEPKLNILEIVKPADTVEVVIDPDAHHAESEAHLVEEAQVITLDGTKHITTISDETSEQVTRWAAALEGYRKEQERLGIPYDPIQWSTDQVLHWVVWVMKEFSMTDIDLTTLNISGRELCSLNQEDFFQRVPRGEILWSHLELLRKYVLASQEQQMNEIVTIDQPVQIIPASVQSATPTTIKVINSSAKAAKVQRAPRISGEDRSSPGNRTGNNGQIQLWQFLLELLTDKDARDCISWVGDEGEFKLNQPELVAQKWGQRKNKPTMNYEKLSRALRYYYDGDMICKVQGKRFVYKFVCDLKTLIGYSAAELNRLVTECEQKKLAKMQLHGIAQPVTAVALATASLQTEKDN
An outline of the steps:
as §1

A further test deals with T4, ERG (Homo sapiens, UniProt P11308 1-479).
T4 sequence: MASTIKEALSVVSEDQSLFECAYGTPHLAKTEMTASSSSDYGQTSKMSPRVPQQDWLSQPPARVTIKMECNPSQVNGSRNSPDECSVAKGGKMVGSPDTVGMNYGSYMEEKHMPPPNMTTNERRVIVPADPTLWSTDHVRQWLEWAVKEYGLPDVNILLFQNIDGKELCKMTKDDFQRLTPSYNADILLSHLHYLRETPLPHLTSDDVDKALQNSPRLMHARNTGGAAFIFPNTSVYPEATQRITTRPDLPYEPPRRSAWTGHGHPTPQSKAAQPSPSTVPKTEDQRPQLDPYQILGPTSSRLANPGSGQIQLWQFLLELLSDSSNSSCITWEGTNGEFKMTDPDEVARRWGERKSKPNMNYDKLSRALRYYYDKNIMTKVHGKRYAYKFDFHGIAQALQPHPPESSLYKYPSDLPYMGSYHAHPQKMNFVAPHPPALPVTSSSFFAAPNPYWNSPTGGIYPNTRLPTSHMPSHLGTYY
An outline of the steps: as §1

In another test the target is ELF1 (Homo sapiens, UniProt P32519 1-619). An outline of the steps:
as §1

For a further test, the target named is T5, EHF (Homo sapiens, UniProt Q9NZC4 1-300).
T5 sequence: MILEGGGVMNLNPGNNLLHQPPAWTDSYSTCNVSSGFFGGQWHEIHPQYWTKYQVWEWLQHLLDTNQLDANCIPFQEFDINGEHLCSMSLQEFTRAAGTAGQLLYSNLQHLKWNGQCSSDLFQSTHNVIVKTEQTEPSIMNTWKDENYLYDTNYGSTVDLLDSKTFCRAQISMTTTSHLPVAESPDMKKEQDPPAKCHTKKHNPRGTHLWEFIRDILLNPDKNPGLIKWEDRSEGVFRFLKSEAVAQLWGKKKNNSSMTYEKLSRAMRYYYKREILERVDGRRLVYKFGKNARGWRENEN
An outline of the steps:
as §1

The target in the next test is SPI1 (Homo sapiens, UniProt P17947 1-270). A digest of the protocol:
as §1

Another test concerns the target SPIB (Homo sapiens, UniProt Q01892 1-262). A digest of the protocol: as §1
The target of the next test is T6, ELK3 (Homo sapiens, UniProt P41970 1-407).
T6 sequence: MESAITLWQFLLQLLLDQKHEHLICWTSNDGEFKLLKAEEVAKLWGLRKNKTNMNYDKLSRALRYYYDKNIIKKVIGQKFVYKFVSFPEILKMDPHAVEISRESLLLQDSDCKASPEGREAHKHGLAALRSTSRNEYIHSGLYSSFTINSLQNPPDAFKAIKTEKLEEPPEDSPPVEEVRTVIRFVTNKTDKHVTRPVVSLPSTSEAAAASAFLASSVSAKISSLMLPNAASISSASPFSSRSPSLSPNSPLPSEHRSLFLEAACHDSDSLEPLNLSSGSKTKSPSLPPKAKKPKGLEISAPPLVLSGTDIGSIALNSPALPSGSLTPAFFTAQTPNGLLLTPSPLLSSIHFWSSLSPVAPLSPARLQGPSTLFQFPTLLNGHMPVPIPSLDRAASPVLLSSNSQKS
An outline of the steps:
as §1

For another test, the target named is T7, FEV (Homo sapiens, UniProt Q99581 1-238).
T7 sequence: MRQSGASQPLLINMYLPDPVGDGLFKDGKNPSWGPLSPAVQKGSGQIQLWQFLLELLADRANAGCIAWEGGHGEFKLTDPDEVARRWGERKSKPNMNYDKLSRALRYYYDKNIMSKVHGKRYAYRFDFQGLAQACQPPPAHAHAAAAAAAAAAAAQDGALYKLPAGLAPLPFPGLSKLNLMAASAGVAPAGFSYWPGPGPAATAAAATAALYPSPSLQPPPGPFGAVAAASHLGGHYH
A digest of the protocol:
as §1

In another test the target is ETV5 (Homo sapiens, UniProt P41161 1-510). An outline of the steps:
as §1

A further test has as its target T8, SPIC (Homo sapiens, UniProt Q8N5J4 1-248).
T8 sequence: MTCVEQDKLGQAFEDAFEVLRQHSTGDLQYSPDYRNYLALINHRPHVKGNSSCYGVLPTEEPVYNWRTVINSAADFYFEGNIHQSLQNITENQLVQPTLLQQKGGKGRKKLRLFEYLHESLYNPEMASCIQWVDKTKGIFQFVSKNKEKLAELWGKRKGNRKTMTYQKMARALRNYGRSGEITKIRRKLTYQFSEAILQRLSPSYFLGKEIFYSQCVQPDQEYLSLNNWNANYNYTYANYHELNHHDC
An outline of the steps: as §1

The next test has as its target ELF4 (Homo sapiens, UniProt Q99607 1-663). An outline of the steps:
as §1

In a further test the target is T9, ELK4 (Homo sapiens, UniProt P28324-2 1-405).
T9 sequence: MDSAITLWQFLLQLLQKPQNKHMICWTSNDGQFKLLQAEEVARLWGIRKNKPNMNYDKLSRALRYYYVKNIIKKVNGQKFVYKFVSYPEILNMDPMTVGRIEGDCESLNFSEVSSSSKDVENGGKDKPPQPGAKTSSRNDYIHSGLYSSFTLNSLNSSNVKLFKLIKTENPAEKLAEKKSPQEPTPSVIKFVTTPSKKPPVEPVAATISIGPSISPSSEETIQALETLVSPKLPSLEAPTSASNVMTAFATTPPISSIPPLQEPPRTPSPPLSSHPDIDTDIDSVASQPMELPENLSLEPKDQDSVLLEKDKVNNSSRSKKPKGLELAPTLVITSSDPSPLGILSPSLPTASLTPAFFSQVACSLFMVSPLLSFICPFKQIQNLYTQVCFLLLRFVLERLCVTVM
An outline of the steps: as §1

In the next test the target is T10, ETV2 (Homo sapiens, UniProt O00321 1-342).
T10 sequence: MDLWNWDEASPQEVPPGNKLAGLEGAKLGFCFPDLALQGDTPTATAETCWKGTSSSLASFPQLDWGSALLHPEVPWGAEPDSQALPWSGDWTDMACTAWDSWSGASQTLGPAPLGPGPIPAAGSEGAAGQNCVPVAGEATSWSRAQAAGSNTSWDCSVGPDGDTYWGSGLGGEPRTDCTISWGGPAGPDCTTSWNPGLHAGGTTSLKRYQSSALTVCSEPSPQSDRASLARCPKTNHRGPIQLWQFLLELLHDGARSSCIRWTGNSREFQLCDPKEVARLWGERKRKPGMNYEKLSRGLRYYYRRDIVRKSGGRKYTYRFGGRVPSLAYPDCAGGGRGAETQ
An outline of the steps: as §1

Another test concerns the target T11, ELF3 (Homo sapiens, UniProt P78545 1-371).
T11 sequence: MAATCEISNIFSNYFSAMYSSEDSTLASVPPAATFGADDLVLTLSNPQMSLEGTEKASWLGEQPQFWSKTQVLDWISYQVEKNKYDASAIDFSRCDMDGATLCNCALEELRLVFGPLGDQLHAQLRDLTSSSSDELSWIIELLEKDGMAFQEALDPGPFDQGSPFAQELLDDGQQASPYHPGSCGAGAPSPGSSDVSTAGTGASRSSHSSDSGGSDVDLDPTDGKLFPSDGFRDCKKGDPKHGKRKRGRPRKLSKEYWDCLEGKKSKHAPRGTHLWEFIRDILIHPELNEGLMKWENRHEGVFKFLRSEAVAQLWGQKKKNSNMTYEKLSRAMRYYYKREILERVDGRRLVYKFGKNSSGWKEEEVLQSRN
An outline of the steps:
as §1

The target of another test is ETV1 (Homo sapiens, UniProt P50549 1-477). A digest of the protocol:
as §1

Sequence of SPIB (Q01892 whole entry): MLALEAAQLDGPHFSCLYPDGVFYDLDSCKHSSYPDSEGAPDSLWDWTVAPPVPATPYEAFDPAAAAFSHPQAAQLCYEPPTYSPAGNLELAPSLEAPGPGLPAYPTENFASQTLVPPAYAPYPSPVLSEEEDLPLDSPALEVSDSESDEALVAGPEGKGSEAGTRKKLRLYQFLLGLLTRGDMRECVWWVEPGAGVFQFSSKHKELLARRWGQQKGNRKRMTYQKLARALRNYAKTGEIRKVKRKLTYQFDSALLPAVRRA
Sequence of ELF1 (P32519 whole entry): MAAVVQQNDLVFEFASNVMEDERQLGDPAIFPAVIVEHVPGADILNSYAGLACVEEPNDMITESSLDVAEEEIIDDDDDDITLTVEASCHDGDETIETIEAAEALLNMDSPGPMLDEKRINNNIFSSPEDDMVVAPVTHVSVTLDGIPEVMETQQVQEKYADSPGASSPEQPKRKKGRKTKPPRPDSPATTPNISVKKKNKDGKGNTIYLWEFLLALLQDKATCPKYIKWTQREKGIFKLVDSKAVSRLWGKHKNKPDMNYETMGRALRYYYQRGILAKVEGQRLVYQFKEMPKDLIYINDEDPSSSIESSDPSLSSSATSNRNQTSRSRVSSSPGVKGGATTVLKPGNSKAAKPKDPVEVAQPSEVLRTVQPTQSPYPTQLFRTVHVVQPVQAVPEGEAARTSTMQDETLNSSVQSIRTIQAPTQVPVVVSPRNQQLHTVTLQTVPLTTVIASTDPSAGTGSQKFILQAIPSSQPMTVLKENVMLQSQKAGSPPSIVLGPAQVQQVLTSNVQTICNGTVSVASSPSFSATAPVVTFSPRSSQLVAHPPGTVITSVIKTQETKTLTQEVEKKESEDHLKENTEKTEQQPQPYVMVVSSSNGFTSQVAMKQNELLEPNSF
Sequence of ETV5 (P41161 whole entry): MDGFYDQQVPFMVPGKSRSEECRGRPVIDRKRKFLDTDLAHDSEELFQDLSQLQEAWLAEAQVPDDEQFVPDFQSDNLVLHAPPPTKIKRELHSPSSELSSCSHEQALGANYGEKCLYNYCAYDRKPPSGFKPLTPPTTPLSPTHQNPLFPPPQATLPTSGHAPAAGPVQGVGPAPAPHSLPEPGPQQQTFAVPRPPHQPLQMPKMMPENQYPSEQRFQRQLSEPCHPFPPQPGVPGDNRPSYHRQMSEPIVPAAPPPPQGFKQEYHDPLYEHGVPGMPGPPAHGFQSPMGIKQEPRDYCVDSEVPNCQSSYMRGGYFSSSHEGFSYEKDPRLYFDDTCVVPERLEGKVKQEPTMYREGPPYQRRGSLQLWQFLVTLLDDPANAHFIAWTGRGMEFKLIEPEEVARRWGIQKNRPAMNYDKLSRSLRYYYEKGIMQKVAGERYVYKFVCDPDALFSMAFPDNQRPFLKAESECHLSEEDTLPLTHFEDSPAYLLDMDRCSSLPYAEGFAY
Sequence of ELF4 (Q99607 whole entry): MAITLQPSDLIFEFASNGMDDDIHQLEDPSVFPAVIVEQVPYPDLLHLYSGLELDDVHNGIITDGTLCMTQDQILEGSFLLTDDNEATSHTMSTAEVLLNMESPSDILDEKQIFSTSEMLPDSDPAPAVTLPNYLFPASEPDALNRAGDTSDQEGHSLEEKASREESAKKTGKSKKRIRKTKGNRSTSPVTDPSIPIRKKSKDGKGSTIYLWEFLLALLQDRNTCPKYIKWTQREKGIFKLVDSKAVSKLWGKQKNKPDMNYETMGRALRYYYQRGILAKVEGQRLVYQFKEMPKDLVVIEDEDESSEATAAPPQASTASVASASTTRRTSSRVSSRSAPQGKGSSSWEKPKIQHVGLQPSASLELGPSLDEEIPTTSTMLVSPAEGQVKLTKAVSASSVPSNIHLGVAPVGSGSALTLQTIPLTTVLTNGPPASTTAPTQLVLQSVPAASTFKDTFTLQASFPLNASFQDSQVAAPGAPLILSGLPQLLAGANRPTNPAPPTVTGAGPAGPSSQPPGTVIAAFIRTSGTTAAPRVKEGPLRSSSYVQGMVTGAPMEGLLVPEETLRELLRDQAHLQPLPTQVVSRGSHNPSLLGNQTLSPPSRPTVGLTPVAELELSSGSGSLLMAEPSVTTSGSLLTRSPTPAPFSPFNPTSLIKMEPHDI
Sequence of ETV1 (P50549 whole entry): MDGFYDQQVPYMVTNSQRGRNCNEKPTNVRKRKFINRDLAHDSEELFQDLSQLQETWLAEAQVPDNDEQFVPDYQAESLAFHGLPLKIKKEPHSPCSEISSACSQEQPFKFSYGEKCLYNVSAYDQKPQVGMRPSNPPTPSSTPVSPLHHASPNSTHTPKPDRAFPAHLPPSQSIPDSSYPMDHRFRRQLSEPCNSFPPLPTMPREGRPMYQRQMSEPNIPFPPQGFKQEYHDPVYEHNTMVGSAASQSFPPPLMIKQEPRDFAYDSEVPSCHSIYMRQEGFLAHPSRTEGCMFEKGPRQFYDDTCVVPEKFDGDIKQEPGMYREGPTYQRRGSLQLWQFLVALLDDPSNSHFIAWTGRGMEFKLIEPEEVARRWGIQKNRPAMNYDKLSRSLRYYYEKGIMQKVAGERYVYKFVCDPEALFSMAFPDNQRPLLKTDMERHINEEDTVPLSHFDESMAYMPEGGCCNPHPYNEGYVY

As for GTCACT, the binding signal is 1.1 fold enrichment (6-mer frequency, TF over GST control) with FLI1; 1.07 fold enrichment (6-mer frequency, TF over GST control) with ELK1; 1.08 fold enrichment (6-mer frequency, TF over GST control) in the test with GABPA; 1.13 fold enrichment (6-mer frequency, TF over GST control) with ERG; 1.1 fold enrichment (6-mer frequency, TF over GST control) with ELF1; 1.15 fold enrichment (6-mer frequency, TF over GST control) with EHF. Also, the binding signal was 1.19 fold enrichment (6-mer frequency, TF over GST control) in the test with SPI1; 1.21 fold enrichment (6-mer frequency, TF over GST control) with SPIB; 1.06 fold enrichment (6-mer frequency, TF over GST control) with ELK3; 1.18 fold enrichment (6-mer frequency, TF over GST control) in the test with FEV; 1.14 fold enrichment (6-mer frequency, TF over GST control) in the test with ETV5; 1.01 fold enrichment (6-mer frequency, TF over GST control) with SPIC. Further, the binding signal with ELF4 was 1.09 fold enrichment (6-mer frequency, TF over GST control); in the test with ELK4 it was 1.07 fold enrichment (6-mer frequency, TF over GST control); in the test with ETV2, 1.14 fold enrichment (6-mer frequency, TF over GST control); with ELF3, 1.26 fold enrichment (6-mer frequency, TF over GST control).

With GGTTCA, the binding signal with FLI1 was 1.14 fold enrichment (6-mer frequency, TF over GST control); with ELK1, 1.04 fold enrichment (6-mer frequency, TF over GST control); with GABPA, 1.11 fold enrichment (6-mer frequency, TF over GST control); with ERG, 1.03 fold enrichment (6-mer frequency, TF over GST control); with ELF1, 1.07 fold enrichment (6-mer frequency, TF over GST control); in the test with SPI1, 1.02 fold enrichment (6-mer frequency, TF over GST control). Also, the binding signal in the test with SPIB was 1.04 fold enrichment (6-mer frequency, TF over GST control); with ELK3, 1.03 fold enrichment (6-mer frequency, TF over GST control); in the test with FEV, 1.1 fold enrichment (6-mer frequency, TF over GST control); in the test with ETV5, 1.03 fold enrichment (6-mer frequency, TF over GST control); with SPIC, 1.14 fold enrichment (6-mer frequency, TF over GST control); with ELF4, 1.08 fold enrichment (6-mer frequency, TF over GST control). For the same sequence, the binding signal in the test with ELK4 was 1.14 fold enrichment (6-mer frequency, TF over GST control); in the test with ETV2 it was 1.14 fold enrichment (6-mer frequency, TF over GST control); in the test with ELF3, 1.07 fold enrichment (6-mer frequency, TF over GST control); in the test with ETV1 it was 1.07 fold enrichment (6-mer frequency, TF over GST control).
